Source: PubChem BioAssay
KKLEB tox: CF airway cell cytotoxicity counter-screen; KKLEB CF airway cells viability, ATPlite luminescence, overnight; stronger effect = lower value; cells stimulated with P. aeruginosa culture filtrate; activity change (cytotoxicity), % at 5 µM; hit rate 0.36% among 360,000; AID 602141;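 active = corrected activity change at or below -50% at 5 µM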
TRPM1 prom inh: reduces MITF-dependent TRPM1 promoter luciferase signal | hit rate 0.83% among 330,000 | inhibition, % at 12.5 µM | SK-MEL-5 TRPM1 promoter luciferase, 24 h | AID 488899;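 active = mean inhibition across replicates of 60% or more, whatever share of single replicates reaches that level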
HIF-2a inh: HIF-2a inhibition | 786-0 RCC cells HIF-2a reporter, luciferase luminescence, overnight | inhibition, % at 18.8 µM | hit rate 0.72% among 360,000 | AID 624352;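 active = inhibition of the luminescence signal of 40% or more relative to plate controls, in a single-dose primary screen at 18.75 µM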
Shn3 inh set2: Schnurri-3 reporter inhibition in Clone20 osteoblasts. Clone20 osteoblast Shn3 3'UTR firefly luciferase, 24 h. inhibition, % at 12.5 µM. hit rate 0.52% among 360,000. AID 588674;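 active = mean inhibition of at least 75% with every replicate also reaching 75%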;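 also: 0% = median of neutral control wells and 100% = pilot-screen positive control compound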
CF NFkB inh: inhibitors of cystic fibrosis induced NF-kB | KKLEB NF-kB-GFP reporter, PAF-induced, GFP fluorescence overnight | inhibition, % at 5 µM | hit rate 0.86% among 360,000 | AID 588850;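 active = at least 50% inhibition at 5 µM, scaled per plate between neutral and stimulator controls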;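 also: PAF is a Pseudomonas aeruginosa culture filtrate used as stimulus; plate controls were PAF-stimulated DMSO wells for no effect and unstimulated DMSO wells for full effect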
Peg3 prom inh: Peg3 promoter activity inhibition. hit rate 1.7% among 360,000. HeLa PEG-Prom luciferase reporter, luminescence, overnight. AID 588405. inhibition, % at 20 µM;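 active = inhibition of at least 50% at 20 µM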
Numbers without * were called inactive; ? = inconclusive; / = no result given. An excerpt weighted towards active compounds, which were near 2.7% of everything screened.

SMILES	KKLEB tox	TRPM1 prom inh	HIF-2a inh	Shn3 inh set2	CF NFkB inh	Peg3 prom inh
Cc1ccc2c(c1)c1c(n2CC(O)CNC2CCCC2)CCCC1 (configuration not stated)	-7	14	-2	-20	12	61*
COc1cc(/C=N/NC(=O)c2ccc(CN3c4cccc5cccc(c45)S3(=O)=O)cc2)cc(OC)c1O	-80*	7	10	13	69*	57*
CC1(C)N=C(N)N=C(N)N1c1ccc(CCCCc2ccccc2)cc1	-18	/	30	89*	-7	24
O=C(Nc1cc(S(=O)(=O)N2CCCCC2)ccc1O)c1ccccc1NS(=O)(=O)c1ccc(F)cc1	-1	5	13	17	10	19
CC1CCCN(CCCNC(=O)c2cc3c(Cl)nc4ccccc4c3s2)C1 (configuration not stated)	-22	-6	25	13	-12	92*
Cc1cc(C)nc(NC(N)=NCCc2ccccc2)n1	-10	65*	37	27	11	35
COc1ccc(CCNC(=O)Cc2ccccc2)cc1OC	2	-7	9	0	-6	5
CCN1CCN(C(=S)Nc2ccc3nc(N4CCN(CC)CC4)cc(C)c3c2)CC1	-15	6	27	-44	-16	0
COc1ccc(C(=O)Nc2sc3c(c2C#N)CCN(C(C)=O)C3)cc1	-9	17	-29	7	-5	-7
O=C(N/N=C\c1ccc([N+](=O)[O-])o1)C1COc2ccccc2O1 (configuration not stated)	7	75*	-1	1	-4	-18
COc1cc(OC)c2cc(C(=O)N/N=C/c3cccc(OC)c3O)[nH]c2c1	-17	54	-24	96*	8	57*
O=C(C(Cl)Cl)N1c2ccccc2OCC1c1ccccc1 (configuration not stated)	4	5	9	36	-4	59*
O=C(C[C@H]1C/C=C\CC[C@@H](Cc2ccc(F)cc2)C(=O)O[C@@H](c2ccccc2)CNC1=O)N[C@@H](CO)Cc1ccccc1	-9	-5	-1	5	-4	88*
Cc1c(C(=O)c2ccc(Cl)c(Cl)c2)cnc2cc3c(cc12)OCO3	-4	8	8	9	-11	1
COc1ccccc1Cn1c(=O)c2ccccc2n2c(SCc3csc(C)n3)nnc12	5	5	19	2	-13	15
Nc1c(N(CCC2=CCCCC2)C(=O)COc2ccc([N+](=O)[O-])cc2)c(=O)[nH]c(=O)n1Cc1ccccc1	-27	51	0	22	6	84*
COC(=O)c1ccc(/C=C2/SC(=S)N(CCCC(=O)Nc3ccc(O)cc3)C2=O)cc1	-8	15	58*	-15	28	84*
Cc1nc(N2CCN(c3ccccn3)CC2)c2c(C)c(C(=O)N3CCN(c4ccccc4F)CC3)sc2n1	-17	6	12	-2	12	72*
COc1ccc(C2c3ccc(O)cc3Oc3ncn(Cc4ccco4)c(=N)c32)cc1OC (configuration not stated)	-21	-4	20	-4	8	12
Cc1ccc2nc(SCC(=O)NCc3ccc(F)cc3)nc(=O)n2c1	11	-7	-6	13	7	4
Fc1ccccc1-c1nc(-c2ccc(-c3nn[nH]n3)cc2)no1	-3	-44	-270	-52	2	-260
O=C(Nc1ccc(F)c(F)c1)c1ccc(F)c(S(=O)(=O)N2CCC3(CC2)OCCO3)c1	2	6	-5	84*	10	-16
Nc1cc(=O)[nH]c(SCCSc2ccccc2F)n1	2	52	-14	3	-10	22
C=CC[n+]1c(-c2ccc(OC)c(OC)c2)csc1NNC(=O)Nc1ccccc1	-10	33	21	90*	3	36
N#Cc1c(NC(=O)c2ccccc2Cl)n(Cc2ccccc2)c2nc3ccccc3nc12	-43	3	-2	7	29	44
SMILES	KKLEB tox	TRPM1 prom inh	HIF-2a inh	Shn3 inh set2	CF NFkB inh	Peg3 prom inh
COc1ccc2cc(-c3ccsc3)ncc2c1	-20	62*	-230	-23	-1	-303
CC(=O)c1cccc(OCC(=O)N(Cc2ccco2)c2c(N)n(Cc3ccccc3)c(=O)[nH]c2=O)c1	-27	6	5	-3	18	6
O=C(CCN1C(=O)/C(=C/c2ccccc2F)SC1=S)N[C@@H](CO)Cc1ccccc1	-1	5	8	-46	16	68*
COc1ccc(CN2C(=O)/C(=C/c3ccncc3)SC2=S)cc1	-18	10	43*	37	45	67*
COc1ccc(C(C[N+](=O)[O-])C2(c3ccc(OC)c(OC)c3)C(=O)c3ccccc3C2=O)cc1 (configuration not stated)	-14	7	87*	95*	45	102*
CCCCCC(O)(c1ccc(OC)cc1)C(CN1CCOCC1)c1ccccc1 (configuration not stated)	4	-1	17	3	5	33
COc1ccc(-c2csc(NC(=O)c3ccccc3F)n2)cc1	-3	-5	-223	-9	-5	-160
CCc1nnc(NC(=O)c2nc(S(=O)(=O)Cc3ccccc3)ncc2Cl)s1	-94*	80*	54*	98*	90*	104*
O=C(NCC1CCCO1)c1cccc2c1C(=O)c1ccc(N3CCC(Cc4ccccc4)CC3)cc1S2(=O)=O (configuration not stated)	10	25	27	18	-5	63*
O=C(Cn1cc(C(=O)C(F)(F)F)c2ccccc21)Nc1ccccc1F	-2	15	20	56	1	16
CC(=NNc1nc2ccccc2s1)c1ccncn1	-7	38	-119	88*	-24	-18
CC(=O)N1CCN(S(=O)(=O)c2c(C)n(C)c(=O)n(C)c2=O)CC1	0	-20	13	-1	-4	21
CCOC(=O)c1cnc(-n2nc(C)cc2C)nc1NNc1nc(C)cc(C)n1	-12	14	1	-22	15	-20
OC(c1cccc(CN2CCCCC2)c1)c1ncc(-c2ccccc2Cl)[nH]1 (configuration not stated)	8	/	2	26	-22	-20
C[C@H](CO)N1C[C@H](C)[C@@H](CN(C)S(=O)(=O)c2ccc(F)cc2)Oc2c(NC(=O)Cc3ccccc3)cccc2C1=O	1	-7	-15	-5	-8	-7
CC(C)(C)CC(=O)NC(=S)NCc1ccccc1	-10	10	2	-33	11	4
Cc1ccc(OCC(=O)Oc2c(C)cccc2C)cc1C	-14	-2	8	-1	19	1
Cc1cc(Nc2cccc([N+](=O)[O-])c2)n2c(nc3ccccc32)c1C#N	-38	76*	11	?	35	17
O=S(=O)(CCc1ccncc1)c1ccc(Cl)cc1	4	14	11	8	1	11
O=C(COC(=O)c1cc([N+](=O)[O-])ccc1N1CCOCC1)Nc1ccc(Cl)cn1	-15	-14	13	-18	22	53*
